“And” between values parts separate entries of the source, which are not always exact repeats. Equal entries are not always repeated. About 2,000 (36%) of roughly 5,500 compounds were called active. Another 18% or so got no clear call; they are omitted. No stated cut-off is given here; in the data, active means normalized growth mostly below about 0.91 (no sharp cut-off); inconclusive means no clear call, values can overlap the other calls; inactive means mostly above about 0.92. The list shows a part of the results.
Test: chemical genetic growth profiling, strain panel (AID 1159580);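 further: tested at 20 µM; growth read once vehicle control cultures reached saturation at 30 °C; 1 = growth at the plate median or of vehicle wells; lower values mean less growth of the strain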
Details: S. cerevisiae deletion strains, growth OD

Measured: normalized growth

CCCCC(CC)CN=C(N)NC(N)=NCCCCCCN=C(N)NC(N)=NCC(CC)CCCC (stereo not drawn)
active: locus YAL021C, strain ccr4, active compounds read low 0.063 | locus YAL026C, strain drs2, active compounds read low 0.0642 | locus YAL030W, strain snc1, active compounds read low 0.0574 | locus YBL061C, strain skt5, active compounds read low 0.0589 | locus YBR009C, strain hhf1, active compounds read low 0.0622 | locus YBR021W, strain FUR4, active compounds read low 0.097 | locus YBR023C, strain chs3, active compounds read low 0.064 | locus YBR171W, strain sec66, active compounds read low 0.0773 | locus YBR229C, strain ROT2, active compounds read low 0.056 | locus YBR231C, strain swc5, active compounds read low 0.0612 | locus YBR279W, strain paf1, active compounds read low 0.0581 | locus YCL011C, strain gbp2, active compounds read low 0.0577 | locus YCL016C, strain dcc1, active compounds read low 0.0603 | locus YCL029C, strain bik1, active compounds read low 0.0601 | locus YCL069W, strain vba3, active compounds read low 0.0617 | locus YCR088W, strain abp1, active compounds read low 0.0627 | locus YDL005C, strain med2, active compounds read low 0.0747 | locus YDL035C, strain GPR1, active compounds read low 0.0524 | locus YDL040C, strain nat1, active compounds read low 0.0565 | locus YDL074C, strain BRE1, active compounds read low 0.0887 | locus YDL101C, strain DUN1, active compounds read low 0.0654 | locus YDL134C, strain PPH21, active compounds read low 0.0565 | locus YDL185W, strain tfp1, active compounds read low 0.0566 | locus YDL192W, strain arf1, active compounds read low 0.0604 | locus YDR001C, strain nth1, active compounds read low 0.061 | locus YDR069C, strain doa4, active compounds read low 0.0611 | locus YDR101C, strain arx1, active compounds read low 0.0576 | locus YDR137W, strain rgp1, active compounds read low 0.0839 | locus YDR159W, strain sac3, active compounds read low 0.086 | locus YDR162C, strain NBP2, active compounds read low 0.0531 | locus YDR195W, strain ref2 0.115 | locus YDR297W, strain sur2, active compounds read low 0.0561 | locus YDR318W, strain mcm21, active compounds read low 0.0605 | locus YDR334W, strain swr1, active compounds read low 0.0645 | locus YDR335W, strain msn5, active compounds read low 0.062 | locus YDR388W, active compounds read low 0.0558 | locus YDR392W, strain spt3, active compounds read low 0.0874 | locus YDR502C, strain sam2, active compounds read low 0.0583 | locus YEL003W, strain gim4, active compounds read low 0.054 | locus YEL037C, strain rad23, active compounds read low 0.0582 | locus YEL061C, strain CIN8 (second series), active compounds read low 0.06 | locus YEL061C, strain CIN8, active compounds read low 0.0537 | locus YER015W, strain faa2, active compounds read low 0.0615 | locus YER016W, strain bim1, active compounds read low 0.0587 | locus YER110C, active compounds read low 0.0718 | locus YER111C, strain swi4, active compounds read low 0.0729 | locus YER155C, strain BEM2 (second series), active compounds read low 0.09 | locus YER155C, strain BEM2, active compounds read low 0.0673 | locus YER167W, strain BCK2, active compounds read low 0.0573 | locus YFR010W, strain ubp6, active compounds read low 0.0674 | locus YGL078C, strain dbp3, active compounds read low 0.0573 | locus YGL086W, strain mad1, active compounds read low 0.0562 | locus YGL167C, strain pmr1, active compounds read low 0.071 | locus YGL173C, strain kem1, active compounds read low 0.0685 | locus YGL227W, strain vid30, active compounds read low 0.0653 | locus YGL240W, strain doc1, active compounds read low 0.0743 | locus YGL248W, strain PDE1, active compounds read low 0.0546 | locus YGL253W, strain hxk2, active compounds read low 0.0547 | locus YGR078C, strain PAC10, active compounds read low 0.0524 | locus YGR135W, strain pre9, active compounds read low 0.0595 | locus YGR252W, strain gcn5, active compounds read low 0.113 | locus YHR013C, strain ard1, active compounds read low 0.109 | locus YHR027C, strain rpn1, active compounds read low 0.0612 | locus YHR030C, strain SLT2, active compounds read low 0.0544 and 0.0908 | locus YHR079C, strain IRE1 (second series), active compounds read low 0.0569 | locus YHR079C, strain IRE1, active compounds read low 0.106 | locus YHR094C, strain hxt1, active compounds read low 0.0581 | locus YHR129C, strain ARP1, active compounds read low 0.0586 | locus YHR142W, strain chs7, active compounds read low 0.0728 | locus YHR200W, strain rpn10, active compounds read low 0.0601 | locus YIL066C, strain RNR3, active compounds read low 0.0539 | locus YIL073C, strain SPO22, active compounds read low 0.104 | locus YIL125W, strain kgd1, active compounds read low 0.0595 | locus YIR030C, strain dcg1, active compounds read low 0.0594 | locus YJL092W, strain hpr5, active compounds read low 0.0605 | locus YJL095W, strain BCK1 (second series), active compounds read low 0.0569 | locus YJL095W, strain BCK1, active compounds read low 0.0657 and 0.0991 | locus YJL115W, strain asf1, active compounds read low 0.0737 | locus YJL129C, strain trk1, active compounds read low 0.0818 | locus YJL134W, strain LCB3, active compounds read low 0.0522 | locus YJL154C, strain vps35, active compounds read low 0.0612 | locus YJL164C, strain tpk1, active compounds read low 0.06 | locus YJL166W, strain qcr8, active compounds read low 0.0603 | locus YJL168C, strain set2, active compounds read low 0.0617 | locus YJL187C, strain SWE1 (second series), active compounds read low 0.0584 | locus YJR043C, strain POL32, active compounds read low 0.0684 | locus YJR066W, strain TOR1, active compounds read low -0.00183 | locus YJR075W, strain HOC1, active compounds read low 0.0661
